The source of these data is ChEMBL document CHEMBL1961873, “Compounds: GSK PKIS; Assays: Nanosyn kinase panel” (2012).

The target in assay [1] is Tyrosine-protein kinase Fyn (Homo sapiens) (UniProt P06241). The following applies: at 1 µM.
The target in assay [2] is Tyrosine-protein kinase HCK (Homo sapiens) (UniProt P08631). Conditions: at 0.1 µM.
For assay [3] the target is unchanged. The following applies: at 1 µM.
Assay [4] deals with Insulin-like growth factor 1 receptor (Homo sapiens) (UniProt P08069). Conditions: at 0.1 µM.
The target is the same in assay [5]. The following applies: at 1 µM.
Assay [6] has as its target Insulin receptor (Homo sapiens) (UniProt P06213). Conditions: at 0.1 µM.
Assay [7] has the same target. The following applies: at 1 µM.
The target of assay [8] is Insulin receptor-related protein (Homo sapiens) (UniProt P14616). The following applies: at 0.1 µM.
For assay [9] the target is unchanged. The following applies: at 1 µM.
The target of assay [10] is T1, Tyrosine-protein kinase ITK/TSK (Homo sapiens) (UniProt Q08881).
T1 sequence (whole entry): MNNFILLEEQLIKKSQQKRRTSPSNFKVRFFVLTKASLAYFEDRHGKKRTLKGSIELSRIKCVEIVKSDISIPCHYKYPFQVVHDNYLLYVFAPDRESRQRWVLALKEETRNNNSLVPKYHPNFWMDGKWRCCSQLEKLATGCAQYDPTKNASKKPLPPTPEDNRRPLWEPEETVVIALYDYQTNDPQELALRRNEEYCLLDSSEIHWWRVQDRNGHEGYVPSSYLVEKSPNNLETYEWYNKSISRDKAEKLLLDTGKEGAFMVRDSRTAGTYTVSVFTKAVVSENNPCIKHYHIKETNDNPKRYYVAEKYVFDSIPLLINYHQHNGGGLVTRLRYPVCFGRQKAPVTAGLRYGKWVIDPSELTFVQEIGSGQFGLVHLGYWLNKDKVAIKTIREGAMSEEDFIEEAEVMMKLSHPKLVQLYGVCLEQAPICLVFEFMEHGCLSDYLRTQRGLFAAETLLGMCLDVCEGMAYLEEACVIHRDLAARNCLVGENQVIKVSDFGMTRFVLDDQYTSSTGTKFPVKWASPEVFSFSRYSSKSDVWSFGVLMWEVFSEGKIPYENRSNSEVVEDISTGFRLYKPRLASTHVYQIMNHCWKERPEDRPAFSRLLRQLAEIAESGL
Conditions: at 0.1 µM.

Assay [11] deals with T1, Tyrosine-protein kinase ITK/TSK (Homo sapiens). Conditions: at 1 µM.
The target of assay [12] is Tyrosine-protein kinase JAK1 (Homo sapiens) (UniProt P23458). Conditions: at 0.1 µM.
The target is the same in assay [13]. Conditions: at 1 µM.
For assay [14], the target named is Tyrosine-protein kinase JAK2 (Homo sapiens) (UniProt O60674). The following applies: at 0.1 µM.
Sequence of Tyrosine-protein kinase JAK2 (Homo sapiens) (O60674 whole entry): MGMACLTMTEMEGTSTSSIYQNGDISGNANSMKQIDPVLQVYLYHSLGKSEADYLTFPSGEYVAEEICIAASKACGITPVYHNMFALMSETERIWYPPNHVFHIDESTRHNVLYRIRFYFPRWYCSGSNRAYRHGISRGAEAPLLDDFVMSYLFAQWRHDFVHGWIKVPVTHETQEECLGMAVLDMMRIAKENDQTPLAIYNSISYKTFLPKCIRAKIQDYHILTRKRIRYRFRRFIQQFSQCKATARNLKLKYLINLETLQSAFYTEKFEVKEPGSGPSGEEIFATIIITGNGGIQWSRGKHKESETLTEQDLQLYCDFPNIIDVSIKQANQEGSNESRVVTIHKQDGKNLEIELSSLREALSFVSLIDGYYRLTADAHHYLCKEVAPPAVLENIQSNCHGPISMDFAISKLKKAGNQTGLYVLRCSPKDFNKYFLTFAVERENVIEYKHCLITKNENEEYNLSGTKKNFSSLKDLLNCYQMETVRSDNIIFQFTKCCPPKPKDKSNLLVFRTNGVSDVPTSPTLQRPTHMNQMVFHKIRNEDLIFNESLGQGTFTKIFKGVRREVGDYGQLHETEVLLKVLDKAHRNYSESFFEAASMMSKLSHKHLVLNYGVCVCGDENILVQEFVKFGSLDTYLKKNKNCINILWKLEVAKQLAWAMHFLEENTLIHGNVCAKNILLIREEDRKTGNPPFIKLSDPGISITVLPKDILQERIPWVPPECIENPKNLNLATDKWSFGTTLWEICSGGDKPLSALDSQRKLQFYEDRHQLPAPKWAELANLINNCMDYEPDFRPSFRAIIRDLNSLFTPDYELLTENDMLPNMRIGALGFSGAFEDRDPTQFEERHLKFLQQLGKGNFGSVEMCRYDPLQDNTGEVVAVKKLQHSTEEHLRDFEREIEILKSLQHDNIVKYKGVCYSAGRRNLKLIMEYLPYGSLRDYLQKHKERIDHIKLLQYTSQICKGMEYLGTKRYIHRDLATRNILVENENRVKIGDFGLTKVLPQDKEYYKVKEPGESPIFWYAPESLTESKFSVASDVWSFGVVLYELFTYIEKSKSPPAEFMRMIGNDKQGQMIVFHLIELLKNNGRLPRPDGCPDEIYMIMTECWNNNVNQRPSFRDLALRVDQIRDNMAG
Assay [15] has the same target. Conditions: at 1 µM.
Assay [16] addresses T2, Tyrosine-protein kinase JAK3 (Homo sapiens) (UniProt P52333).
T2 sequence (whole entry): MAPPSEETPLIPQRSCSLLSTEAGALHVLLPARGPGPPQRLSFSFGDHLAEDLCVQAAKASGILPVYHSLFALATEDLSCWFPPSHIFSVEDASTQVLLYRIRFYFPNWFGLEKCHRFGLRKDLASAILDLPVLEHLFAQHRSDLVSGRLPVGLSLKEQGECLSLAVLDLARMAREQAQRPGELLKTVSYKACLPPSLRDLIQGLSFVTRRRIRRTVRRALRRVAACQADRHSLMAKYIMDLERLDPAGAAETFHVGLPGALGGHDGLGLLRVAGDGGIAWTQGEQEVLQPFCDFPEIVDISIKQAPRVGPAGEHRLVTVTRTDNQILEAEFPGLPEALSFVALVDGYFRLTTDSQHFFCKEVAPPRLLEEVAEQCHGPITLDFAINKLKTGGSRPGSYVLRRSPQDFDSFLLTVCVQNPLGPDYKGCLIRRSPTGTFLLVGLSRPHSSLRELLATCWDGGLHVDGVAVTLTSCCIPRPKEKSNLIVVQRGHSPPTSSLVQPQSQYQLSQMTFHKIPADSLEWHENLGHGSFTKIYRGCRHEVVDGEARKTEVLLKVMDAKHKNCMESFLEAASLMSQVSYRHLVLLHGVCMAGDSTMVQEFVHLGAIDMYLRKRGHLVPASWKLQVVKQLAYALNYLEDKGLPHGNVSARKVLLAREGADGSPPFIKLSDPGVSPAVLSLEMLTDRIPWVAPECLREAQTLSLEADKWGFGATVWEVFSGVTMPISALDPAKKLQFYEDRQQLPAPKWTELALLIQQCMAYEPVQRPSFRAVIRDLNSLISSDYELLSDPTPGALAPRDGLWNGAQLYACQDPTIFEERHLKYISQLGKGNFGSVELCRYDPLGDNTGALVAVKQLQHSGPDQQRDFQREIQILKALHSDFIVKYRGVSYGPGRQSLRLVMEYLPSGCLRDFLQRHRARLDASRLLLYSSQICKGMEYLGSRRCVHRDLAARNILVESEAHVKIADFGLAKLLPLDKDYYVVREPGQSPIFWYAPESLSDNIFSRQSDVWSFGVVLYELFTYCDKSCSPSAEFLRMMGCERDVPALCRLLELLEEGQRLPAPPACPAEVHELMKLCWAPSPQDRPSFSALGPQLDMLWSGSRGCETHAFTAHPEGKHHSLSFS
Conditions: at 0.1 µM.

Assay [17] deals with T2, Tyrosine-protein kinase JAK3 (Homo sapiens). The following applies: at 1 µM.
Assay [18] concerns the target Vascular endothelial growth factor receptor 2 (Homo sapiens) (UniProt P35968). Conditions: at 0.1 µM.
Assay [19] has the same target. Conditions: at 1 µM.
Assay [20] deals with Mast/stem cell growth factor receptor Kit (Homo sapiens) (UniProt P10721). The following applies: at 0.1 µM.

Structures are written as SMILES.

Sequence of Tyrosine-protein kinase Fyn (Homo sapiens) (P06241 2-537 limits assumed): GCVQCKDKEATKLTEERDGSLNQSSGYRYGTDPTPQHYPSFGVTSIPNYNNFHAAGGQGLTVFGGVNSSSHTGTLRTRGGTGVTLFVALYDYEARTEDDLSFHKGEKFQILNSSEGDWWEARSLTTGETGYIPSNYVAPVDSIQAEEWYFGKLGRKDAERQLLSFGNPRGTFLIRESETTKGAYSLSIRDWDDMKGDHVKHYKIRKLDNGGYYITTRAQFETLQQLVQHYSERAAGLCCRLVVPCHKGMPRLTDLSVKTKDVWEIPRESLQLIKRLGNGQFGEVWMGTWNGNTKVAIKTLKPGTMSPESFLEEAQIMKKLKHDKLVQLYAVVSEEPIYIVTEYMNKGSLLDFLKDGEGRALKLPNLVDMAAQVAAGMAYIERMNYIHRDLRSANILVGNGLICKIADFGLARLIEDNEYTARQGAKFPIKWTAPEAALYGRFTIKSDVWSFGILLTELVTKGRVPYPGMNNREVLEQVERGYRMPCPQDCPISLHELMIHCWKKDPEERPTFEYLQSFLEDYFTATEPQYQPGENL
Sequence of Insulin receptor (Homo sapiens) (P06213 28-758 limits assumed): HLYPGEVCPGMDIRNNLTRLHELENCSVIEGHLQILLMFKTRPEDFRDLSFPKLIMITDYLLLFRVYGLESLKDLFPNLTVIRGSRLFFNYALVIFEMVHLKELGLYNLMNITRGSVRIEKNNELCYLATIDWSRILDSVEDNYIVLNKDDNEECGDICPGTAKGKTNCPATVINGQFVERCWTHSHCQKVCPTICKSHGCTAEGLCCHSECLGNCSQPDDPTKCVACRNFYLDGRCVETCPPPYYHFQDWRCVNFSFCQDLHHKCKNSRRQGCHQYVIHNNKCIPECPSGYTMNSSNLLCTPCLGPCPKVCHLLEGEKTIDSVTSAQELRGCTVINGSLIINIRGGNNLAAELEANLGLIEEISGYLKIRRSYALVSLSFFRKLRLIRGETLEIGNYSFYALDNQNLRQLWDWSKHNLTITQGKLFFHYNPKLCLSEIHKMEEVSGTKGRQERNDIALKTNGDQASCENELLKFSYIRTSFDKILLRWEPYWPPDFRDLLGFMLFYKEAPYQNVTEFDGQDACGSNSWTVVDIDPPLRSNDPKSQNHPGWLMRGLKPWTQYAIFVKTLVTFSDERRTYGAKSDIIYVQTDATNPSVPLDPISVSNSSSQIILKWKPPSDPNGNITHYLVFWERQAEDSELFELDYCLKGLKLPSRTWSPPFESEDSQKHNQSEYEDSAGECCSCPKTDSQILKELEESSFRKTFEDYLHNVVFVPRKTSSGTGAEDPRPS
Sequence of Insulin receptor (Homo sapiens) (P06213 763-1382 limits assumed): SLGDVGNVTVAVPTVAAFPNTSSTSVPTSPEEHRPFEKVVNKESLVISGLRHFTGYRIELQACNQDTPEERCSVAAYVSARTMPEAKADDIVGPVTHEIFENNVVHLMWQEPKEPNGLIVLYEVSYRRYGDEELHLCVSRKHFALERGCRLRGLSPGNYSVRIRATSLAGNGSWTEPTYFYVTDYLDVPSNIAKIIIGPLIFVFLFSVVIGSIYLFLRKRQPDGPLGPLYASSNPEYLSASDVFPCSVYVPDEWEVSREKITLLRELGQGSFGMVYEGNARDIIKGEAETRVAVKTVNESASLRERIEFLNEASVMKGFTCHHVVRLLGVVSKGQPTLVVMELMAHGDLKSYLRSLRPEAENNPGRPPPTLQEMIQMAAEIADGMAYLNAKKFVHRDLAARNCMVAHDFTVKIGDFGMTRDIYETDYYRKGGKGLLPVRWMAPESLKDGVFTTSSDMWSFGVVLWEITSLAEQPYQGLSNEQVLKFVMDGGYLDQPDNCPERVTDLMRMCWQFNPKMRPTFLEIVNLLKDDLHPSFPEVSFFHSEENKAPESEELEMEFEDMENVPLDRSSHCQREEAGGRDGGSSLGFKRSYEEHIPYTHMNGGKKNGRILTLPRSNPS
Sequence of Vascular endothelial growth factor receptor 2 (Homo sapiens) (P35968 whole entry): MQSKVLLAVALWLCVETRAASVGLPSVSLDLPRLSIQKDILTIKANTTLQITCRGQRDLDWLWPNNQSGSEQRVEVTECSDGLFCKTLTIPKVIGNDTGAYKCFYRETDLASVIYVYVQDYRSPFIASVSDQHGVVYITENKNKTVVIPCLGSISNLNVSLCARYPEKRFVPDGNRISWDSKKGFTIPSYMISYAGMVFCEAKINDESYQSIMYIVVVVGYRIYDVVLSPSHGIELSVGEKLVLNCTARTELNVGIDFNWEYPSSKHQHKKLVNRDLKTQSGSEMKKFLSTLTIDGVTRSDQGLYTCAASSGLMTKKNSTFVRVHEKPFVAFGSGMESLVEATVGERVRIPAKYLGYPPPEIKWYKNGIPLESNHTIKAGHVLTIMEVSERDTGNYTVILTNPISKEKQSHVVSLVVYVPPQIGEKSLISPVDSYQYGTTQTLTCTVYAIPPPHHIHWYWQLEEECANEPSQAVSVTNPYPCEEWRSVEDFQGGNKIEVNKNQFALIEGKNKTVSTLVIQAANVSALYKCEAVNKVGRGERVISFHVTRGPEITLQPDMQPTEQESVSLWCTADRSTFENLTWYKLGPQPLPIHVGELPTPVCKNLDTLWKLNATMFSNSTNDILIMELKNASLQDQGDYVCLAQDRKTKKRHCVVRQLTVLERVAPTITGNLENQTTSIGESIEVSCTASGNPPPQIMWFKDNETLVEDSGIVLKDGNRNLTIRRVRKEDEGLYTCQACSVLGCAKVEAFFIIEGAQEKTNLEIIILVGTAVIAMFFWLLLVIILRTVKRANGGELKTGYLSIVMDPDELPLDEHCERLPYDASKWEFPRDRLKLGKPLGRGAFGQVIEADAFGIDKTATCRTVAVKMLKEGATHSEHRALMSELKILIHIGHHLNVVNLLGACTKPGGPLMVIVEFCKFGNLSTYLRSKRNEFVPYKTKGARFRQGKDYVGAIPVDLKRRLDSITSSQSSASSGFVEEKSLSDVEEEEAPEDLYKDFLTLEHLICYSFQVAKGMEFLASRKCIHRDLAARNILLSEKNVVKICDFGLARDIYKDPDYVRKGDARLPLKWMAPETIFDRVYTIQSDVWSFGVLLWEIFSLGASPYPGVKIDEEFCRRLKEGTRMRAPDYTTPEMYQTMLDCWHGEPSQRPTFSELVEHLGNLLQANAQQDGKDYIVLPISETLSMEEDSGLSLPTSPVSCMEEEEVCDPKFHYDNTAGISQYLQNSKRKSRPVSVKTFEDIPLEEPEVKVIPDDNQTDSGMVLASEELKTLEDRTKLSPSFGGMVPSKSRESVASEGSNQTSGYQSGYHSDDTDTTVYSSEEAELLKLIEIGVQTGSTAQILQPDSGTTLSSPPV
Sequence of Tyrosine-protein kinase HCK (Homo sapiens) (P08631 2-526 limits assumed): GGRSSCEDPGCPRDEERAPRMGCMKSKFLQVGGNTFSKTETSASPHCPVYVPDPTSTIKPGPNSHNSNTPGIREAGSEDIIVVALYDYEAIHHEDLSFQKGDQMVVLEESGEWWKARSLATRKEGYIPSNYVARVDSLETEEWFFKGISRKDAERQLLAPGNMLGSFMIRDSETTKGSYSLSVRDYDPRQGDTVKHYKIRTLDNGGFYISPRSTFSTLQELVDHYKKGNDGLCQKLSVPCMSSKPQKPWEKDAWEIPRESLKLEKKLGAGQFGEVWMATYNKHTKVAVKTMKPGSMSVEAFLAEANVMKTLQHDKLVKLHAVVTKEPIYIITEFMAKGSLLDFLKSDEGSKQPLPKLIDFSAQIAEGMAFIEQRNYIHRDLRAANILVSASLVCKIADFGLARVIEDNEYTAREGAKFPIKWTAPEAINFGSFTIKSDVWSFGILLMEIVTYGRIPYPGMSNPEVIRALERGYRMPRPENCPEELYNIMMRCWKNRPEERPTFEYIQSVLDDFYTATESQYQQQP

Regarding `COc1ccc(-c2cc(-c3c[nH]nc3-c3ccccn3)ccn2)cc1`, the inhibition is 3.5% in assay [1]; 4.81% in assay [2]; 10.3% in [3]; 3.75% in [4]; 3.01% in [5]; 4.5% in [6]. The inhibition in assay [7] was found to be 3.43%; in assay [8], 3.63%; in assay [9] it was 3.15%; in assay [10], 1.28%; in [11] it was 2.05%; in [12], 4.74%. The inhibition in assay [13] was 7.4%; in assay [14] it was 1.59%; in [15] it was 4.19%; in assay [16] it was -1.18%; in assay [17], -0.62%; in assay [18] it was 12.7%. Moreover, the figures for the inhibition in [19] and in assay [20] were 48% and 5.05%, respectively.
For `c1ccc(COc2ccc(Nc3ncnc4ccc(-c5ccco5)cc34)cc2)cc1`, the inhibition in assay [1] was 3.93%; in assay [2] it was 1.03%; in assay [3], 1.93%; in [4], -0.83%; in assay [5], -0.77%; in assay [6], 0.94%. Also, the inhibition in assay [7] was 0.94%; in assay [8], 0.38%; in assay [9], 0.28%; in assay [10] it was -0.91%; in [11], 0.76%; in assay [12], 4%. The inhibition in assay [13] was 2.21%; in assay [14], 0.1%; in assay [15] it was -0.74%; in assay [16], -2.56%; in assay [17], -0.1%; in [18] it was 0.23%. Further, the inhibition in assay [19] was -0.38%; in assay [20], 0.2%.
With `N#Cc1c(NC(=O)c2ccc(F)cc2)sc2c1CCCC2`, the inhibition was 3.42% in [1]; 1.68% in assay [2]; 3.88% in assay [3]; 0.23% in assay [4]; -0.52% in assay [5]; 3.54% in [6]. For the same compound, the inhibition is 2.79% in [7]; -2.15% in assay [8]; -0.16% in [9]; 0.64% in assay [10]; 0.63% in [11]; 1.63% in assay [12]. The inhibition in [13] is 6.11%; in assay [14], -0.41%; in assay [15] it was 0.9%; in assay [16], 0.53%; in assay [17], 2.52%; in [18] it was 4.31%. Moreover, the inhibition in [19] was 6.96%; in assay [20], 6.24%.
For the compound `CCCN1CCC(c2ccc(Nc3nc(Nc4cc(F)ccc4C(N)=O)c4cc[nH]c4n3)c(OC)c2)CC1`, the inhibition in [1] amounted to 25.1%; in assay [2], 5.95%; in assay [3], 11.5%; in [4], 91.8%; in assay [5] it was 93.6%; in assay [6] it was 97.5%. For the same compound, the inhibition in assay [7] is 97.3%; in assay [8], 93.3%; in assay [9] it was 97.2%; in assay [10], 1.62%; in [11] it was 7.34%; in assay [12] it was 2.55%. Moreover, the inhibition was 20.8% in [13]; 0.71% in [14]; 2.85% in assay [15]; -0.92% in assay [16]; 0.07% in assay [17]; 6.99% in [18]. The inhibition in assay [19] was 18.6%; in assay [20], 7.64%.
In the case of `CC(C)(CO)CNC(=O)c1ccc2c(c1)/C(=N/Nc1ccc(S(N)(=O)=O)cc1)C(=O)N2`, the inhibition in assay [1] is 53.7%; in assay [2], 0.91%; in assay [3], 21.2%; in assay [4], -4.8%; in assay [5] it was -2.3%; in [6], -1.59%. Further, the inhibition in [7] is -0.37%; in assay [8], -2%; in assay [9] it was -2.31%; in [10], -1.6%; in [11], 1.2%; in [12] it was 1.29%. Further, the inhibition in [13] was 2.13%; in [14], -1.03%; in assay [15], 1.02%; in [16] it was -0.67%; in assay [17], 13.5%; in assay [18] it was 9.03%. In addition, the inhibition is 56% in assay [19] and -4.53% in assay [20].

The inhibition is the drop in the measured response relative to a control, in per cent.
